# D1 antag – human D1 dopamine receptor antagonism; HEK293 TREx D1 cells, calcium flux, dopamine EC80; active compounds read low; activity change, negative = inhibition, % at 10 µM; 3.2% of 360,000 active; AID 504652; in the data active = activity change below about -30%
#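 Antagonism measured as reduced calcium response to an EC80 dopamine addition following 180 s compound pre-read; cells were inducible HEK293 Trex D1 plated overnight at 30 C, read kinetically at 1 cycle/sec.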
# D1 agonist – human D1 receptor agonism. HEK293 T-REx D1 cells, calcium flux, agonist mode. activation, % at 2 µM. 1% of 360,000 active. AID 504660; in the data active = activation above about 30%
#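 Inducible HEK293 T-REx D1 cells, force-coupled to calcium signalling, were plated at 4000 cells/well with tetracycline and held overnight at 30 C. After no-wash calcium dye loading, compound-evoked calcium rise over 180 s flagged agonists.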
# D1 PAM – human D1 dopamine receptor positive modulation. 0.036% of 360,000 active. HEK293 TREx D1 cells, calcium flux, dopamine EC20 potentiation. potentiation, % at 10 µM. AID 504651; in the data active = potentiation above about 30%
# D3 antag – D3 dopamine receptor (human) antagonism. max response, negative = inhibition, %. 2.5% of 360,000 active. AID 652054. D3R cells, DiscoveRx beta-arrestin luminescence, antagonist mode; active compounds read low. P35462; in the data active = max response below about -50%; inconclusive = no clear call, values can overlap the other calls
# Target sequence (P35462 whole entry, looked up): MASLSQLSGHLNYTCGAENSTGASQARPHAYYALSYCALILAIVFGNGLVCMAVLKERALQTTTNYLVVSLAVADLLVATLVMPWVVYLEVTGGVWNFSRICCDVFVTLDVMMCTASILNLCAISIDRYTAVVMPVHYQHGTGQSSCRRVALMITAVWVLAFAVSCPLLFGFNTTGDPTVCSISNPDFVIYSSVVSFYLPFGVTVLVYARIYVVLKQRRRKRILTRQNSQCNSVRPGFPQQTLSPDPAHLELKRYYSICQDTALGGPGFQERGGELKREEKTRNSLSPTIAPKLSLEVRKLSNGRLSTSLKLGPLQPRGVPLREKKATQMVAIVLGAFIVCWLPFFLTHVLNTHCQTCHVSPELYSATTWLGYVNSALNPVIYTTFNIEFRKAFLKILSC
#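 Cells plated overnight at 1500 cells/well, then exposed to library compounds with dopamine controls for 90 minutes at 37 degrees C. DiscoveRx reagent added for 30–60 minutes at room temperature; luminescence read, quantitative HTS format.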
# D3 ag – activates the human D3 dopamine receptor. AID 652048. 0.58% of 410,000 active. D3R DiscoveRx beta-arrestin cells, luminescence, 90 min. P35462. max activation, %; in the data active = max activation above about 30%
#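 Agonist-mode cell screen: cells plated at 1500/well and incubated overnight at 37 °C, then exposed to library compounds for 90 min at 37 °C. Detection reagent was added for 30–60 min at room temperature, and luminescence was read.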
# A number is an active result; n = inactive; u = inconclusive; x = no result shown; ! = a repeat was not active. Most compounds without a hit are left out; they make up all but 6% or so of the library.
SMILES,D1 antag,D1 agonist,D1 PAM,D3 antag,D3 ag
CN1/C(=C\C=C2/SC(=S)NC2=O)C(C)(C)c2ccccc21,n,436,n,-53,n
OCCN(Cc1ccccc1)CC(O)COc1ccc2c(c1)OCO2 (stereo not drawn),n,n,n,n,n
C#CCn1c(/C=C/c2ccc(Cl)cc2)nc2ccccc21,-36.3,n,n,x,n
COc1ccc(NC(=O)N(CCC(C)C)C(C)c2ccccn2)c(OC)c1 (stereo not drawn),n,n,n,-53,n
CC(C)n1c(S(=O)(=O)O)nc2ccccc21,-33.6,n,n,n,n
Cc1cccnc1C(NC(=O)C1CCN(CCOc2ccc(Cl)cc2Cl)CC1)c1ccc(Cl)cc1 (stereo not drawn),x,x,x,n,41.0
CCCOc1cccc(C(=O)NC(=S)Nc2ccc(N3CCN(C)CC3)cc2)c1,n,n,n,n,n
COc1cccc(NC(=O)CSc2c(C)cnc3c2c(=O)n(C)c(=O)n3C)c1,x,n,n,x,n
CC(C)Oc1ccc(C(=O)Nc2ccc(N3CCCCC3)cc2)cc1,n,n,n,n,n
CC(C)CCn1c(N)c(S(=O)(=O)c2cccs2)c2nc3ccccc3nc21,n,n,n,-87,n
Cc1ccccc1NC(=O)Cc1nc(COC(=O)c2ccc(S(C)(=O)=O)c([N+](=O)[O-])c2)cs1,-35.5,n,n,-72.8,n
Cc1ccc(C)c(S(=O)(=O)N2CCN(C(=O)CSc3ccccc3F)CC2)c1,n,30.8,n,n,n
CCOC(=O)COc1c(OC)cc(Cl)cc1C1Nc2ccccc2C(=O)N1c1ccc(F)cc1 (stereo not drawn),n,n,n,n,n
O=C(Nc1cccc(C(F)(F)F)c1)Oc1ccc(Cl)c2cccnc12,n,34,n,-62,n
Cc1cccc(OCCCCCN2CCOCC2)c1,n,n,n,u,n
CC(C)C[C@H]1CNC(=S)N1CC1CCN(CC2CCC(C(C)(C)C)CC2)CC1 (stereo partly drawn),x,x,x,-62.7,n
CCN(Cc1ccccc1OC)CC1CCCN(CCc2cccc(OC)c2)C1 (stereo not drawn),n,n,n,n,n
CC(C)(C)NC[C@H](O)COc1ccccc1C1CCCC1,x,x,x,x,n
CCOC(=O)c1c(NC(=O)/C=C/c2ccc(OCC)cc2)sc(C)c1C,-79.8,n,n,x,n
Cn1nc([N+](=O)[O-])c(C(C#N)c2ccccn2)c(Cl)c1=O (stereo not drawn),n,n,n,u,n
CCCN1CCC(=O)N([C@H](COc2ccccc2)CC(C)C)CC1,n,n,n,-58,n
O=C(Nc1cccc(O)c1)c1cc(-c2ccccc2Cl)on1,-36,n,n,n,n
Cc1ccc(NC(=O)/C=C\C(=O)NCC(=O)O)cc1C,-37,n,n,n,n
CC(C)(C)c1ccc(C(=O)NC(=S)NNC(=O)c2cccs2)cc1,n,366.6,n,n,n
CN1CCc2c(sc(NC(=O)Cc3ccccc3)c2C(N)=O)C1,n,n,n,n,n
SMILES,D1 antag,D1 agonist,D1 PAM,D3 antag,D3 ag
CCOC(=O)c1oc2ccc(S(=O)(=O)n3nc(-c4ccccc4)cc3N)cc2c1C,-34.0,n,n,n,n
O=C(CSc1n[nH]c(=O)n1C1CC1)c1ccc(F)cc1,n,n,n,-60,n
N#Cc1sc2nc(-c3cccs3)cc(-c3ccc(Cl)cc3)c2c1N,-32,n,n,n,n
CCCN(CCO)CCCc1ccccc1,n,n,n,n,n
CCOC(=O)CSc1nnc(C)c(=O)[nH]1,n,n,n,n,n
Cc1ccc2nc(C(C)(C)C)c(Cc3ccsc3)n2c1,x,x,x,-107,n
O=C(NCCOc1ccc(F)cc1)C1CCC(=O)N(CCN2CCOCC2)C1 (stereo not drawn),-53,n,n,n,n
CSCC[C@H](NC(=O)[C@H](Cc1c[nH]c2ccccc12)NC(=O)CCNC(=O)OC(C)(C)C)C(=O)N[C@@H](CC(=O)O)C(=O)N[C@@H](Cc1ccccc1)C(N)=O,x,x,x,x,n
Cc1ccccc1OCc1nc2ccccc2c(=O)n1/N=C/c1cn[nH]c1-c1ccccc1,n,n,n,n,n
CCN(CC)CCNC(=O)c1ccc2c(=O)n3nc(Nc4cccc(Cl)c4C)sc3nc2c1,-55.9,n,n,x,n
O=C(NCc1ccc(Cl)cc1)c1cnc2sc(N3CCCC3)nn2c1=O,n,n,n,x,n
Cc1ccc(S(=O)(=O)N2CCN(Cc3nnc(-c4c(-c5ccccc5)noc4C)o3)CC2)cc1,-42,n,x,n,n
CCCCOc1ccc(C(=O)Nc2nnc3n2CCS3)cc1,n,n,n,x,n
Cn1cc(Br)c(-c2cccc(NC(=O)CC(C)(C)CC(=O)O)c2)n1,n,n,n,n,n
Cc1ccc(-n2ncc3c2CC(C)(C)CC3NC(=O)c2ccccn2)cc1 (stereo not drawn),-76,n,n,n,n
COc1ccc(OC2C(=O)N(Cc3ccc(F)cc3)C2c2ccc(OC)c(OC)c2)cc1 (stereo not drawn),n,n,n,n,n
COc1ccc(-n2nnnc2C(c2cccc3ccccc23)N2CCN(C/C=C/c3ccccc3)CC2)cc1 (stereo not drawn),x,x,x,-92,n
CN(C)Cc1csc(NC(=O)Nc2cccc(C(F)(F)F)c2)n1,x,x,x,n,n
O=C(CN1CCCC1c1cccs1)N1CCN(S(=O)(=O)c2cccc(F)c2)CC1 (stereo not drawn),n,n,n,n,n
CCN1CCN(C(=O)c2ccc(CSc3ccc(C)cc3)cc2)CC1,n,183,n,-53,n
CCC(C)(C)C(=O)Nc1ncc(S(=O)(=O)c2ccc([N+](=O)[O-])cc2)s1,n,n,n,n,n
CCOc1ccc(C(=O)N(Cc2nc(-c3cccc(C)c3)no2)C(C)C)cc1,n,47.3,n,x,n
CC(C)(C)OC(=O)N1CCC2(CC1)Oc1ccc(F)cc1C(=O)C21CC(c2cccnc2)=NO1 (stereo not drawn),-90.6,n,n,n,n
CCOC(=O)c1cnn(CCOC(=O)C2CC2)c1NC(=O)C1CC1,n,n,n,-99,n
c1ccc(-c2nc(NCC3CCCO3)c3ccccc3n2)nc1 (stereo not drawn),n,n,n,-52.8,n
COc1cccc(CN2CCC(C)(Oc3cccc(Cl)c3)C2)c1OC (stereo not drawn),x,x,x,u,n
Cc1ccc(CN2CCN(Cc3cc(=O)c4ccccc4[nH]3)CC2CCO)o1 (stereo not drawn),n,n,n,n,n
CC1CCCc2sc3nc(N4CCN(CCO)CC4)n4ncnc4c3c21 (stereo not drawn),n,n,n,-56.3,n
Cc1cc(Cl)ccc1OC(C)c1nnc(N)s1 (stereo not drawn),-48.6,n,n,n,n

# Assay outcomes (PubChem)
